Compound activity (PubChem BioAssay)
This is a sample that favours compounds with a hit; in the whole collection about 4.1% have one here.
FMDV inh – High Throughput Screening for Foot and Mouth Disease Virus Antivirals; FMDV antiviral cell-based qHTS; Potency, µM (doses to about 57.9 µM), inactives show top-dose activity change, negative = inhibition, usual class: inhibitors; 1.2% of 410,000 active; AID 1159524, 2015; calls by dose curve; tested in HEK293T cells; further: read-out not given here; nearly all actives have a fitted effect of over 45% in size
AmpC detergent – qHTS Inhibitors of AmpC Beta-Lactamase (assay with detergent) | P00811 | AmpC hydrolysis of nitrocefin, absorbance 480 nm, 0.01% Triton | Potency, µM (top dose mostly 114 µM), for the others: at the highest dose activity change, negative = inhibition, actives largely listed as inhibitors | 0.041% of 370,000 active | AID 485294, 2010;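 further: 0% = no-compound wells and -100% = no-enzyme wells; nearly all actives have a fitted effect of over 25% in size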
Target sequence (P00811 whole entry, looked up): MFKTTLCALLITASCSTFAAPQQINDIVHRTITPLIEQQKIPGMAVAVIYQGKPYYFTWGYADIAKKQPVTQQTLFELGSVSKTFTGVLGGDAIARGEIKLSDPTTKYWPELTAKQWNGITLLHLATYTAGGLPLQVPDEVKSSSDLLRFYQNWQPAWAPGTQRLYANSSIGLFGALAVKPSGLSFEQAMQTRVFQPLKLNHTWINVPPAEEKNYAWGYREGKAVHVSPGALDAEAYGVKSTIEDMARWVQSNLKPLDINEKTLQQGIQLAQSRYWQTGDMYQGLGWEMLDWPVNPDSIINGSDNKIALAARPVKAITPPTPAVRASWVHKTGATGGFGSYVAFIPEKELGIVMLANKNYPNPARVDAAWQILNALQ
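AmpC (5.3 nM in the dispensed reagent) in 20 mM phosphate pH 7.0 with 0.01% (detergent screen) or 0.0001% Triton X-100 was preincubated with compounds for 15 min at room temperature. Nitrocefin was then added from an 800 uM solution, and hydrolysis was followed at 480 nm.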
AmpC inh no detg – qHTS Inhibitors of AmpC Beta-Lactamase (assay without detergent); P00811; AmpC nitrocefin hydrolysis, absorbance 480 nm, 0.0001% Triton; 0.52% of 330,000 active; Potency, µM (highest dose often 57.1 µM), for the others: top-dose activity change, negative = inhibition, usual class: inhibitors;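 further: plate controls were no compound for no effect and no enzyme for full effect; nearly all actives have a fitted effect of over 20% in size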
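20 mM phosphate pH 7.0 + 0.01% (detergent screen) or 0.0001% Triton X-100; 5.3 nM AmpC reagent; cpd preinc 15 min RT; nitrocefin (800 uM stock) to start; A480 q20 s × 4 min; Activity was normalised to no-enzyme and no-compound control wells.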
AMA1-RON2 inh – qHTS for Inhibitors of AMA1-RON; Towards Development of Antimalarial Drug Lead: Primary Screen; AlphaScreen AMA1-biotinylated RON2 peptide binding; Potency, µM (doses to about 58.2 µM), for the others: at the top dose activity change, negative = inhibition, most hits filed as inhibitors; 0.2% of 360,000 active;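 further: 0% = vehicle wells and -100% = peptide control; nearly all actives have a fitted effect of over 45% in size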
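AMA1 (3D7) with his tag at 25 nM final met compounds first, then biotinylated RON2 peptide at 25 nM; detection used donor plus acceptor beads, 10 µg/mL apiece, read by AlphaScreen after 30 min at room temperature.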
Sm TGR inh – qHTS Assay for the Inhibitors of Schistosoma Mansoni Peroxiredoxins; purified TGR, DTNB reduction, TNB absorbance 405 nm; AID 485364, 2010; 3% of 360,000 active; Potency, µM (titrated, usually from 114 µM), inactives show at the top dose activity change, negative = inhibition, hits mostly inhibitors; further: nearly all actives have a fitted effect of over 60% in size
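First, TGR (20 nM dispensed) and NADPH were mixed with compound. Second, a 15 min room-temperature incubation followed. Third, further NADPH and then DTNB were added to start the reaction. Finally, TNB absorbance was monitored kinetically.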
An asterisk follows results filed as active; ! = a repeat was not active; [ ] = dose if it differs, or a comment. Unless noted, the call rests on the fitted dose curve; in most records, active means well fitted curve in the direction sought with a large enough effect; inconclusive means small, poorly fitted or top-dose-only effect, or another doubt; inactive means no such curve, though single readings can be large; an effect the other way counts as inactive or inconclusive. Unless noted, on the % scale 0 is the no-effect control and ±100 the full control effect; potency means the concentration at half of the fitted maximal effect.

How did O=C(CSc1oc(-c2cccs2)nc1S(=O)(=O)c1ccccc1)Nc1ccc(F)cc1 do in these assays?
FMDV inh: 21.4%; AmpC detergent: 5.8%; Sm TGR inh: 5.5%

How did COCc1c(C(=O)N2CCN(c3ccccc3)CC2)cnn1-c1nccc(-c2ccco2)n1 do in these assays?
FMDV inh: 0.6%

Results for CC(C)Oc1ccc(CNC(=O)c2ccc3c(c2)nc2n3CCOC2)cc1 ?
FMDV inh: 16.6%; AmpC detergent: -0.5%; Sm TGR inh: -1.8%

How did COc1cccc(/C=N/N2C(=O)CSC2=S)c1O do in these assays?
FMDV inh: 0.7%; AmpC detergent: -14.8%; AmpC inh no detg: -32.5%; AMA1-RON2 inh: -4.5%; Sm TGR inh: 5.62µM*

What do the screens show for `CCc1noc(-c2ccc(NCc3ccccc3)c([N+](=O)[O-])c2)n1`?
FMDV inh: 18.8%; AmpC detergent: -5.9%; Sm TGR inh: -5.3%

Results for O=C(Cn1cnc2c(nnn2-c2ccc(F)cc2)c1=O)NCc1ccco1 ?
FMDV inh: -5.9%; AmpC detergent: -10.7%; AmpC inh no detg: -18.9%; AMA1-RON2 inh: 6.1%; Sm TGR inh: 79.4µM*

Results for CCN(CC)c1ccc(NC(=O)c2sc3nc(-c4ccccc4)cn3c2C)cc1 ?
FMDV inh: -26.2%; AmpC detergent: 0.0%; Sm TGR inh: -8.5%

How did O=C(CSc1cn(CC(=O)N2CCOCC2)c2ccccc12)Nc1ccccc1F do in these assays?
FMDV inh: 7.5%; AmpC detergent: 2.9%; Sm TGR inh: 0.7%

Results for CCc1ccc(CNC(=O)c2cc3c(s2)-c2ccccc2OC3)cc1 ?
FMDV inh: 8.8%; AmpC detergent: -0.4%; Sm TGR inh: -0.6%

Results for CCC1=NN2C(=N)/C(=C\c3cccn3-c3ccc(Cl)cc3)C(=O)N=C2S1 ?
FMDV inh: -18.3%; AmpC detergent: inconclusive; AmpC inh no detg: 0.891µM*; AMA1-RON2 inh: 11.6%; Sm TGR inh: -11.8%

Results for COC(=O)c1c(C)nn(-c2ccc(OC(F)(F)F)cc2)c1-c1snnc1C ?
FMDV inh: 35.5µM*; AmpC detergent: 4.7%; AmpC inh no detg: 54.0%; AMA1-RON2 inh: -18.0%; Sm TGR inh: 18.5%

What do the screens show for `Cc1ccccc1C1(CC(=O)N2CC3CC4CC(C3)CC2C4)CC(=O)N(Cc2cccnc2)C1=O` (stereo not drawn)?
FMDV inh: 6.9%

What do the screens show for `COC(=O)c1cc(CNC(=O)c2cccc(N(C)C)c2)cc(NC(=O)c2ccccc2Cl)c1`?
FMDV inh: -2.6%

How did N#C/C(=C\c1c(Oc2ccc(Cl)cc2)nc2ccccn2c1=O)C(=O)NC1CCS(=O)(=O)C1 (stereo not drawn) do in these assays?
FMDV inh: 20µM*; AmpC detergent: 3.5%; AmpC inh no detg: 98.3%; AMA1-RON2 inh: -5.9%; Sm TGR inh: -16.5%

How did COc1ccc(N2CCN(S(=O)(=O)c3ccc4c(c3)NC(=O)CC(=O)N4)CC2)cc1 do in these assays?
FMDV inh: 4.5%; AmpC detergent: 2.5%; AmpC inh no detg: -13.5%; AMA1-RON2 inh: 5.9%; Sm TGR inh: 11.2µM*

How did S=C(NCc1ccncc1)Nc1ccc(Br)cc1 do in these assays?
FMDV inh: 43.2%; AmpC detergent: inconclusive; AmpC inh no detg: -31.9%; AMA1-RON2 inh: -9.0%; Sm TGR inh: 28.2µM*

Results for CCN1C(=O)[C@H]2[C@@H](c3ccc(-c4ccc(F)cc4)cc3)N[C@@](C)(C(=O)OC)[C@H]2C1=O ?
FMDV inh: inconclusive; AmpC inh no detg: 156.3%; AMA1-RON2 inh: -4.7%

What do the screens show for `Cc1cc(Nc2ccc(C)c(C)c2)n2cnnc2n1`?
FMDV inh: 10.4%; AmpC detergent: 3.4%; Sm TGR inh: 0.0%

Results for CCc1cc2c(cc3c(=O)n(CC(=O)NC4CCCCC4)ncn32)s1 ?
FMDV inh: 9.8%; AmpC detergent: 22.6%; Sm TGR inh: 3.6%

How did Cc1cnc(-n2ncc(C(=O)NCc3ccncc3)c2C2CC2)nc1-c1cccs1 do in these assays?
FMDV inh: -28.9%

How did O=C(O)CCCCCNS(=O)(=O)c1cccc2c1C(=O)c1ccccc1C2=O do in these assays?
FMDV inh: -7.4%; AmpC detergent: -21.7%; AmpC inh no detg: 0.9%; AMA1-RON2 inh: inconclusive; Sm TGR inh: 50.1µM*

How did S=C(NCc1ccncc1)Nc1ccc(Cl)cc1Cl do in these assays?
FMDV inh: -20.3%; AmpC detergent: -13.3%; AmpC inh no detg: -0.3%[2.29 µM]; AMA1-RON2 inh: -3.1%; Sm TGR inh: 35.5µM*

Results for NC(=O)c1c(NC(=O)CSc2nnc(-c3ccccc3)n2CC2CCCO2)sc2c1CCC2 (stereo not drawn) ?
FMDV inh: -6.5%; AmpC detergent: inconclusive; AmpC inh no detg: 72.0%; AMA1-RON2 inh: -0.3%; Sm TGR inh: 28.2µM*

How did Cn1c(=O)c([N+](=O)[O-])c(-n2ccnc2)c2ccccc21 do in these assays?
FMDV inh: 31.6µM*; AmpC detergent: 1.3%; AmpC inh no detg: -5.4%; AMA1-RON2 inh: -4.0%; Sm TGR inh: 35.5µM*

What do the screens show for `Clc1ccc(CNc2nc(CN3CCOCC3)nc3scc(-c4ccccc4)c23)cc1`?
FMDV inh: 14.1µM*; AmpC detergent: -12.6%; AmpC inh no detg: 216.4%; AMA1-RON2 inh: inconclusive; Sm TGR inh: 4.4%

How did CCC(Oc1ccccc1F)C(=O)N1CCC(c2nc3ccccc3s2)CC1 (stereo not drawn) do in these assays?
FMDV inh: 25.1µM*; AmpC detergent: 18.9%; Sm TGR inh: -1.3%

How did Cc1ccc(-c2cc3onc(-c4ccccc4)c3c(=O)n2C)cc1 do in these assays?
FMDV inh: 17.8µM*; AmpC detergent: 2.5%; AmpC inh no detg: -14.9%; AMA1-RON2 inh: 1.4%; Sm TGR inh: -1.4%

How did O=C(CN1C(=O)CC(c2ccco2)Sc2ccccc21)Nc1cccc(C(F)(F)F)c1 (stereo not drawn) do in these assays?
FMDV inh: 0.0%; AmpC detergent: 1.4%; Sm TGR inh: -11.8%

Results for COc1cc(OC)cc(C(=O)OCC(=O)Nc2cccc(S(=O)(=O)NC3=NCCCCC3)c2)c1 ?
FMDV inh: 22.4µM*; AmpC inh no detg: -14.3%; AMA1-RON2 inh: -3.6%

Results for COc1ccc(C(=O)CN2CCN(c3ccc(F)cc3)CC2)cc1OC ?
FMDV inh: -9.4%; AmpC detergent: -1.4%; AmpC inh no detg: 81.6%; AMA1-RON2 inh: 22.5%; Sm TGR inh: 35.5µM*

What do the screens show for `COc1cc2[nH]c(=O)n(CCCCCC(=O)N3CCN(c4cccc(C(F)(F)F)c4)CC3)c(=O)c2cc1OC`?
FMDV inh: 22.4µM*; AmpC detergent: 0.1%; Sm TGR inh: -7.6%
